Screening data from PubChem BioAssay.
Only some compounds are listed: those with a hit (about 21% of all), similar ones and a draw of the others.
Pf growth 96h: P. falciparum growth inhibition at 96 hours. P. falciparum luciferase reporter growth, 96 h. Potency, µM (highest dose often 28.7 µM), for the others: at the top dose activity change, negative = inhibition, usual class: inhibitors. actives 6.9% (n = 320,000); further: potency means the concentration at half of the fitted maximal effect; on the % scale 0 is the no-effect control and ±100 the full control effect
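P. falciparum expressing integrated firefly luciferase grown in erythrocytes (2% hematocrit, 0.05% parasitemia final) with compounds for 96 hours at 37 C, 5% CO2. Growth inhibition read as loss of luminescence after adding luciferase detection reagent.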
Shiga inhibitor: blocks Shiga toxin action in Vero cells. inhibition, % at 38.7 µM. AID 2315. Vero cells, Shiga toxin protein synthesis inhibition reporter. actives 9.2% (n = 290,000); in the data active means inhibition mostly above about 28%, no sharp cut-off; inactive means mostly below about 43%; further: 0% is about no effect
Pf growth 48h: inhibits P. falciparum growth in the first generation, 48 h. P. falciparum luciferase growth in erythrocytes, 48 h. Potency, µM (top dose mostly 28.7 µM), for the others: at the top dose activity change, negative = inhibition, most hits filed as inhibitors. actives 5.9% (n = 310,000). AID 504832; further: potency means the concentration at half of the fitted maximal effect; on the % scale 0 is the no-effect control and ±100 the full control effect
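Luciferase-expressing parasites in RBCs, 2% Hct / 0.1% parasitemia final; RPMI 1640 + 0.5% Albumax; 37 C, 5% CO2, one generation; luminescence read-out, lower signal = inhibition.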
NS1 inh: inhibitors of influenza NS1 protein function. Potency, µM (series often up to 46.1 µM), inactives show top-dose activity, positive = more growth. actives 0.4% (n = 270,000). AID 2326; calls by dose curve; further: potency means the concentration at half of the fitted maximal effect; actives are rising curves; nearly all actives have a fitted effect of over 50% in size
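A cell-based growth assay was used: compounds that relieve NS1-induced slow growth of budding yeast raise OD600. Assay medium was yeast nitrogen base with ammonium sulphate and -URA supplement, pH 6.0, with 2% galactose.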
Sm TGR inh: blocks Schistosoma mansoni thioredoxin glutathione reductase; AID 485364; Potency, µM (top dose mostly 114 µM), for inactives: at the highest dose activity change, negative = inhibition, usual class: inhibitors; purified TGR, DTNB reduction, TNB absorbance 405 nm; actives 3% (n = 360,000); Q962Y6; further: potency means the concentration at half of the fitted maximal effect; on the % scale 0 is the no-effect control and ±100 the full control effect; nearly all actives have a fitted effect of over 60% in size
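TGR 20 nM + NADPH 100 uM (dispensed conc.), cpd preinc 15 min RT; start with NADPH (500 uM addition) then DTNB (15 mM addition). Kinetic TNB absorbance, 405 nm filter. Four-parameter Hill fit across titration.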
CHX counter: counter-screen for Shiga toxin inhibitors: cycloheximide protein synthesis inhibition. AID 2314. actives 12% (n = 300,000). cell reporter, cycloheximide protein synthesis inhibition counterscreen. max response, %; in the data active means max response mostly above about 13%, no sharp cut-off; inactive means mostly below about 14%; further: read at 38.3 µM for the half of the compounds with a filed dose; 0% is about no effect
Active calls of the source: *; ? = inconclusive; / = no result shown. Unless noted, the call rests on the fitted dose curve; in most records, active means well fitted curve in the direction sought with a large enough effect; inconclusive means small, poorly fitted or top-dose-only effect, or another doubt; inactive means no such curve, though single readings can be large; an effect the other way counts as inactive or inconclusive.

SMILES	Pf growth 96h	Shiga inhibitor	Pf growth 48h	NS1 inh	Sm TGR inh	CHX counter
COc1ccc(/C=C/C(=O)N2CCN(c3ccccn3)CC2)cc1	-12%	30*	8%	-21%	50%	24*
COc1ccc(CC(=O)N(Cc2ccccc2)c2ccccc2)cc1S(=O)(=O)N1CCOCC1	?	6	?	2%	5%	6
COc1ccc(CCNC(=O)c2cc3n(n2)CCCN(Cc2ccc(C)cc2)C3=O)cc1OC	/	/	/	/	7%	/
Oc1ccc(Nc2ccnc3cc(Cl)ccc23)cc1	1.9µM*	52	1µM*	4%	-33%	13
COc1nc(C)ccc1-c1noc(-c2cccs2)n1	65%	140*	52%	-3%	13%	58*
CCN1C(=O)[C@@H]2[C@@H](c3ccc(SC4CCCCC4)cc3)N3CCC[C@@]3(C(=O)OC)[C@@H]2C1=O	9.3µM*	/	13µM*	/	-2%	/
COc1ccccc1C(=O)NCC(=O)N/N=C/c1cc(Br)ccc1OCc1ccccc1	112%	20	-8%	?	-2%	10
Cn1cc(S(=O)(=O)c2ccccc2)c(=O)c2cc(F)c(N3CCCC3)cc21	/	/	/	/	-1%	/
Cc1ccc2c(c1)C(=O)OC(C(=O)Nc1ncc(Cc3ccccc3Cl)s1)C2 (stereo not drawn)	/	/	/	/	1%	/
COc1ccc2cc3c(N)c(C(=O)NCc4ccco4)sc3nc2c1	?	42*	-86%	?	-30%	11
O=C(N[C@@H](Cc1ccccc1)C(=O)NC1CC1)c1ccc(Cl)cc1	-6%	57	?	?	1%	1
O=c1cc(CF)[nH]c(=S)[nH]1	/	/	/	6%	/	/
Cc1cc(Nc2ccc(Br)c(C)c2)n2nc(-c3ccco3)nc2n1	/	/	/	/	-13%	/
O=C(CC(Cc1ccccc1)C(=O)O)Nc1ccccc1 (stereo not drawn)	185%	-10	34%	1%	-3%	-2
c1ccc(-c2oc3ncnc(NCCN4CCOCC4)c3c2-c2ccccc2)cc1	14%	-24	?	-116%	-31%	-4
COC(=O)c1c(NC(=O)COC(=O)c2ccc(Cl)nc2)sc(C)c1C	7%	/	33%	/	-1%	/
Cc1ccc(S(=O)(=O)N2CCCN(C(=O)c3cc4ccccc4[nH]3)CC2)cc1	12µM*	81*	?	-11%	0%	54*
NCCc1nc2cccnc2n1-c1ccccc1	/	/	/	/	4%	/
O=C(NCc1ccccc1Cl)c1cc2c(s1)-c1ccccc1SC2	/	/	/	/	1%	/
Cc1ccc(S(=O)(=O)c2c(N)n(CCC(C)C)c3nc4ccccc4nc23)cc1	13µM*	-11	/	7%	1%	-3
O=C(N/N=C/c1ccc(Cl)cc1)Nc1ccccc1	-25%	50*	31%	-12%	-22%	39*
Cc1onc(-c2c(Cl)cccc2Cl)c1C(=O)NCc1ccccn1	2.1µM*	-3	-18%	11%	11%	-2
CCOc1ccc(CNc2nc3ccccc3n2C)cc1	?	/	1%	-9%	8%	39*
CSc1ccc(C(=S)N2CCCC2)cc1	?	25	5%	-3%	-4%	16*
Cc1ccsc1/C=N/Nc1nc2ccccc2s1	?	146*	265%	?	4%	70*
SMILES	Pf growth 96h	Shiga inhibitor	Pf growth 48h	NS1 inh	Sm TGR inh	CHX counter
O=C1NN=C(CSc2n[nH]c(=S)s2)CS1	34%	-12	-12%	7%	40µM*	0
O=C(Nc1cccc2cccnc12)c1ccc(-c2cccc(Cl)c2)o1	/	/	/	/	-19%	/
O=C(NCCc1cnn(-c2ccccc2)c1)c1cc(COc2c(F)cccc2F)on1	?	68*	?	-3%	16%	27*
CC(C)NC(=O)NC(=O)COC(=O)c1ccc(F)cc1F	42%	-4	-1%	-5%	-12%	-1
Cc1cc2cc3c(cc2nc1SCC(=O)N1CCCC1)OCCO3	?	-3	-7%	-4%	-4%	-4
Cc1ccc(NC(=O)c2ccccc2SCC(=O)N2CCCC2)cc1S(=O)(=O)N(C)C	6.6µM*	4	?	-2%	-14%	2
Cc1ccccc1NC(=O)c1ccc(F)c(S(=O)(=O)N(C)Cc2ccccc2)c1	/	/	/	/	1%	/
Cc1cccc(S(=O)(=O)Nc2ccc3c(c2)OCCO3)c1	-10%	-8	10%	4%	-8%	1
Cc1cccnc1NC(=O)c1ccc(Br)o1	26%	/	?	/	-9%	/
CCOc1ccc(-c2ncncc2-c2ccccc2OC)c(O)c1	?	5	2.9µM*	1%	5%	9
Cc1ccc(NC(=O)CSc2nnc(CCCCCNC(=O)OC(C)(C)C)o2)c(C)c1	13µM*	-4	-14%	-5%	-5%	-4
CSC(=S)N/N=C/c1ccccc1	?	27*	?	/	5%	25*
COC(=O)c1cc2oc3ccccc3c2n1Cc1ccc(Cl)cc1	/	/	/	/	2%	/
CCOC(=O)Cn1c(=O)cc(-c2ccccc2)c2c(C)nn(C)c21	/	/	/	/	6%	/
Cc1ccnc(SCc2cc(=O)c(OC(=O)c3cccs3)co2)n1	33%	18	-20%	/	-8%	-1
CC(=O)Nc1ccc(SCC(c2ccccc2)N2CCN(C)CCC2=O)cc1 (stereo not drawn)	/	116*	/	/	/	68*
CCOC(=O)c1ccc(NC(=O)c2ccc(CN3CCOCC3)cc2)cc1	6%	0	?	-13%	0%	8
Cc1ccc2oc(=O)c3cc(C(=O)NCCCN4CCCC(C)C4)sc3c2c1 (stereo not drawn)	21%	-9	4.1µM*	9%	0%	-4
CN(C)c1ccnc(Oc2ccccc2)c1C#N	26%	19	22%	2%	20%	12
